Screening data as filed in PubChem.
Compounds with a hit are over-represented: about 5.7% of the library has one in this group of screens.
MPTP block: blocks calcium-induced mitochondrial swelling; isolated mouse mitochondria, Ca2+ swelling absorbance, 30 min; inhibition, % at 10 µM; actives 1.4% (n = 360,000);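 active = inhibition of 50% or more, scaled per plate between neutral and stimulator controls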
FAS TE block: inhibitors of human fatty acid synthase thioesterase domain; P49327; recombinant FAS-TE, OMFH fluorogenic substrate, fluorescence endpoint; inhibition, % at 15 µM; actives 0.67% (n = 360,000); AID 602261;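 active = compounds whose normalised, plate-corrected inhibition of enzyme fluorescence in the single-dose primary screen is 50% or more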
Target sequence (P49327 whole entry, looked up, the tested form may be a part): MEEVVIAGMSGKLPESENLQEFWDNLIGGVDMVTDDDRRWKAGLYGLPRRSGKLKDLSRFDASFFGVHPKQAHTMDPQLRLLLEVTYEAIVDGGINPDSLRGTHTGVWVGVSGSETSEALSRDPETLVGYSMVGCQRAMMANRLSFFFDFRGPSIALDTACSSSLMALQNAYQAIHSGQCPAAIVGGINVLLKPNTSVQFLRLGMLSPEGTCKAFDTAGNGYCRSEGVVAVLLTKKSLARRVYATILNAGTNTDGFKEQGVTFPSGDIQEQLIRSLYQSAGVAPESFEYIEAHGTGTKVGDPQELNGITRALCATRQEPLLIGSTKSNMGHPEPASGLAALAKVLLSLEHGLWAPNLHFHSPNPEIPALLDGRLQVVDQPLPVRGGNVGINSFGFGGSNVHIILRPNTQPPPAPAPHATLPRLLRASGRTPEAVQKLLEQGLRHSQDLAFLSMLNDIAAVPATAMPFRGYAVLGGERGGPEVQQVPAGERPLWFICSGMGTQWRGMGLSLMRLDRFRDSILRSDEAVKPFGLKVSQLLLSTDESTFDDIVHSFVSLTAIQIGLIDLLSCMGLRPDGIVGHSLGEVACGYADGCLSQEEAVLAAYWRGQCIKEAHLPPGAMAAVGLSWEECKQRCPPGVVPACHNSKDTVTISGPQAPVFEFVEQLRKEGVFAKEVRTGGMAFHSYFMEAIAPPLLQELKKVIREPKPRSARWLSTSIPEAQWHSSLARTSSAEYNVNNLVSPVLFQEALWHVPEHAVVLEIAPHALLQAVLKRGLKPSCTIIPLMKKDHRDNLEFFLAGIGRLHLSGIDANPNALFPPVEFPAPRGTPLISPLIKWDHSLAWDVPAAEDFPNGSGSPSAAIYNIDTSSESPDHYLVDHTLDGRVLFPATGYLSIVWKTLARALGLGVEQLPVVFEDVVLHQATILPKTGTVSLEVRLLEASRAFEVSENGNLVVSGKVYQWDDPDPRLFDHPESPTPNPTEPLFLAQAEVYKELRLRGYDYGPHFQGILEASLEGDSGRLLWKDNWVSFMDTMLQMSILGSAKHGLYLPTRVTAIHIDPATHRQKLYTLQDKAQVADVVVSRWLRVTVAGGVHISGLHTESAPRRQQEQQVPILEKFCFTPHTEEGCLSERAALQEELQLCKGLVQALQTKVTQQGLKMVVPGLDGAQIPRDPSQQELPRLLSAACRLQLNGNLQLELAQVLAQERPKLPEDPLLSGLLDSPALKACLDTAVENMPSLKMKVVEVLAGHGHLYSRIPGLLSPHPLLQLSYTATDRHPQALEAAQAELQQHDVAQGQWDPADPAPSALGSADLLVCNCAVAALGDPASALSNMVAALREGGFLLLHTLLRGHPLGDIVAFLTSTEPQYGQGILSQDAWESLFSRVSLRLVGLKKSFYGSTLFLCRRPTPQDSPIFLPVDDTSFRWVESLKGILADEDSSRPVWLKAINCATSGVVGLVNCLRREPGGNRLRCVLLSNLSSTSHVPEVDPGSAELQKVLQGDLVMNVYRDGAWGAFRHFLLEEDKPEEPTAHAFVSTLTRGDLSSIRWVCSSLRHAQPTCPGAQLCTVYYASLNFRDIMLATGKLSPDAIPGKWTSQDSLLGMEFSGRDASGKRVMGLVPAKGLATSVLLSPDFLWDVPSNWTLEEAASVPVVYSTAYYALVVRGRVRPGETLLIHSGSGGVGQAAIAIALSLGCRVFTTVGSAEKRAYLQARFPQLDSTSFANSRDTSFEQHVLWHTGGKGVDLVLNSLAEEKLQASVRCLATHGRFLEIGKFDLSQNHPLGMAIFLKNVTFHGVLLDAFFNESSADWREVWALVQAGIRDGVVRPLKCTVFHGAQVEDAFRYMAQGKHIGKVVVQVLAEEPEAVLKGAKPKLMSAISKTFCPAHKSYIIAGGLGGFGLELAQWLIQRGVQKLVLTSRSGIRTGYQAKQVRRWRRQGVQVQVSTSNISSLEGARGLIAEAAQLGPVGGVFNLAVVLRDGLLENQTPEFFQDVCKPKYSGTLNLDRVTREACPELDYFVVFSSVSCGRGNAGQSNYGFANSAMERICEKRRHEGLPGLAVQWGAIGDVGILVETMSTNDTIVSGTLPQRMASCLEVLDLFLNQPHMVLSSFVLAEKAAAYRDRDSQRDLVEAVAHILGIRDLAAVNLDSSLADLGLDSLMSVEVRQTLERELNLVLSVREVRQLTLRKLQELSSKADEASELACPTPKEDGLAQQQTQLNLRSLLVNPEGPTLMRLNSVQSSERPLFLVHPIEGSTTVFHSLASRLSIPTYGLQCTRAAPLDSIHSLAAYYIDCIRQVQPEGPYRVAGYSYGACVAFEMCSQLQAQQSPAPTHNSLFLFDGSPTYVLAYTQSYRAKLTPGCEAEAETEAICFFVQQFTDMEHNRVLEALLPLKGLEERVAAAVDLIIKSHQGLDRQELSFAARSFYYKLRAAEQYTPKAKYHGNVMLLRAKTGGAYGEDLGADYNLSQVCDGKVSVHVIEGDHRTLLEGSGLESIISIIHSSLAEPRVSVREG
rCAG RNA binder: molecules binding r(CAG) RNA repeats | r(CAG) RNA repeat, TO-PRO-1 dye displacement fluorescence | inhibition, % at 3 µM | actives 1.3% (n = 370,000) | AID 651821;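 active = inhibition above the plate cutoff, the mean of all test compounds on that plate plus 3 SD, cut at about 35% in these data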;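 also: higher means more dye released from RNA so lower well fluorescence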
Myeloid diff 2: myeloid differentiation induction; ER-HoxA9 myeloid progenitors, lysozyme-GFP differentiation, flow cytometry; calls only at 10 µM; actives 1% (n = 360,000); AID 624256;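 active = normalized GFP-positive differentiation at or above the plate's own cutoff, the solvent-only control mean plus 3 SD; inconclusive = no clear call, values can overlap the other calls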;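 also: cells exposed to compound for four days before flow analysis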
GRIN3A LBD mod: NR3A (human) ligand-binding domain modulation. NR3A LBD differential scanning fluorimetry, Tm shift; 0% = protein alone, 100% = glycine-bound protein. Tm shift relative to glycine control, % at 25 µM. actives 2.5% (n = 340,000). AID 1259313;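 active = melting temperature shift of at least 10% of the positive control shift, at one fixed dose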
FAS-TE inh conf: FAS thioesterase (human) inhibition, confirmation | recombinant FAS-TE, OMFH fluorogenic substrate, fluorescence | inhibition, % at 15 µM | shares compounds with FAS TE block | actives 45% (n = 2,300);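 active = compounds inhibiting the enzyme by at least 50% at 15 µM in any one of the replicates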
Each line names hits and unclear results; the compound was inactive in the other large screens (follow-up assays come after a bar, where shown).

COCCCNC(=O)c1c(NC(=O)c2ccco2)n(Cc2ccccc2)c2nc3ccccc3nc12	none
O=C(Nc1ccc(Cl)c(Cl)c1)c1ccco1	none
C=C(C)C(Cc1c(OC)ccc(C(=O)/C=C/c2ccc(O)cc2)c1O)OO (stereo not drawn)	GRIN3A LBD mod 24
O=[N+]([O-])c1ccc(Cl)c([N+](=O)[O-])c1	Myeloid diff 2 inconclusive
O=C(C1CC(c2ccc(Cl)c(Cl)c2)=NO1)N1CCC2(CC1)OCCO2 (stereo not drawn)	FAS TE block 57 | FAS-TE inh conf 66
COc1cccc(-c2sc3ccccc3c2-c2ccc(OCCN3CCOCC3)cc2)c1	GRIN3A LBD mod 15
O=C(c1cccnc1)N1Cc2ccccc2-n2nncc2C1	none (no result: GRIN3A LBD mod)
CCOC(=O)[C@]12Cc3cc(Cl)ccc3[C@H]1N(C)C(=O)c1cc(OC)ccc12	Myeloid diff 2 active (no result: GRIN3A LBD mod)
C[C@]12CC[C@@H](O)CC1=CC(=O)C1C2CC[C@]2(C)C(=O)CCC12 (stereo partly drawn)	GRIN3A LBD mod 11
CN1/C(=C\C=C2C(=O)NC(=O)NC2=O)C(C)(C)c2ccccc21	Myeloid diff 2 active
Cc1ccccc1NP(=O)(Oc1ccccc1F)Oc1ccccc1F	GRIN3A LBD mod 11
CNC(=O)Oc1cccc(-c2cn3cc(Cl)ccc3n2)c1	none
COC1/C=C/C=C(\C)Cc2cc(O)c(Cl)c(c2)N(C)C(=O)CC(OC(=O)C(C)C)C2(C)OC2C(C)C2CC1(O)NC(=O)O2 (stereo not drawn)	none (no result: Myeloid diff 2)
CN1C(=O)C(c2ccc([N+](=O)[O-])cc2[N+](=O)[O-])C(=O)N(C)C1=O	GRIN3A LBD mod 10
CCN1CC=C(c2c[nH]c3ccccc23)CC1	Myeloid diff 2 active
CC(=O)OC1CC(OC2C(O)CC(OC3C(O)CC(OC4CCC5(C)C(CCC6C5CC(O)C5(C)C(C7=CC(=O)OC7)CCC65O)C4)OC3C)OC2C)OC(C)C1OC1OC(CO)C(O)C(O)C1O (stereo not drawn)	Myeloid diff 2 active
C=CCn1cc(C=C2C(=O)NC(=O)NC2=O)c2ccccc21	Myeloid diff 2 active (no result: GRIN3A LBD mod)
C[C@]12CC[C@H](O)C[C@H]1CC[C@@H]1[C@@H]2C[C@@H](O)[C@]2(C)[C@@H](C3=CC(=O)OC3)CC[C@]12O	none
COC(=O)C1=C(c2ccc(-c3ccccc3)c(F)c2)C[C@@H]2CC[C@H]1N2C(=O)NC1Cc2ccccc2C1	FAS TE block 53 | FAS-TE inh conf inactive
Cc1cc(NC(=O)COC(=O)c2c(C)nn(Cc3ccccc3)c2C)no1	none
C[C@]12C=CC(=O)C=C1CC[C@@H]1[C@@H]2CC[C@]2(C)C(=O)CC[C@@H]12	none
C=CCCC1(C2=CCCCC2)C(=O)NC(=O)NC1=O	GRIN3A LBD mod 15
CNC(=O)Oc1ccc(-c2cn3cc(C)ccc3n2)cc1	GRIN3A LBD mod 24
Cc1nn(Cc2ccccc2)c(C)c1C(=O)OCC(=O)Nc1ccccc1SCC#N	Myeloid diff 2 active
CCOC(=O)[C@]12Cc3cc(OC)ccc3[C@H]1N(C)C(=O)c1cc(OC)ccc12	none (no result: GRIN3A LBD mod)
CC(C)(C)n1nnnc1C(c1ccccc1)N1CCC2(CC1)C(=O)NCN2c1ccccc1 (stereo not drawn)	none (no result: GRIN3A LBD mod)
O=C(O)Cn1cc(C=C2C(=O)NC(=O)NC2=O)c2ccccc21	none
CC1Oc2cc3c(-c4c(O)cc(O)c5c(O)c6c(cc45)OC(C)C(C)C6=O)c(O)cc(O)c3c(O)c2C(=O)C1C (stereo not drawn)	GRIN3A LBD mod 18 (no result: rCAG RNA binder)
C=CCNC(=S)Nc1ccc(OC(=O)Nc2ccc(Cl)c(Cl)c2)cc1	GRIN3A LBD mod 21
C[C@]12CC[C@H](O)CC1=CC(=O)C1C2CC[C@]2(C)C(=O)CCC12 (stereo partly drawn)	none
COC(=O)C1=C(c2ccc(-c3ccccc3)c(F)c2)C[C@@H]2CC[C@H]1N2C(=O)NCC1CC1	none
C[C@]12CCC(=O)C(O)=C1CC[C@@H]1[C@@H]2CC[C@]2(C)C(=O)CC[C@@H]12	GRIN3A LBD mod 12
COc1ccc(-n2c(-c3ccccc3F)nc3ccccc3c2=O)cc1	none (no result: GRIN3A LBD mod)
Nc1ncnc2c1ncn2[C@@H]1O[C@H](C(=O)NCCc2ccc(F)cc2)[C@@H](O)[C@H]1O	none (no result: GRIN3A LBD mod)
COCCNC(=O)c1c(NC(=O)c2ccc(Br)o2)n(Cc2ccccc2)c2nc3ccccc3nc12	Myeloid diff 2 active
